High-throughput results as filed in PubChem.
TDP1 cell noCPT = qHTS for Inhibitors of human tyrosyl-DNA phosphodiesterase 1 (TDP1): qHTS in cells in absence of CPT; DT40 Tdp1-/- hTDP1 cells, no CPT, ATP luminescence, 48 h; Potency, µM (series often up to 46.2 µM), usual class: inhibitors; hit rate 15% among 420,000; AID 686978, 2013; note: nearly all actives have a fitted effect of over 55% in size
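A cellular qHTS used chicken DT40 cells lacking endogenous Tdp1 but carrying stably transfected human TDP1. Compounds were applied without camptothecin, and cell growth kinetics were judged by ATP-dependent luminescence after ≥48 hr.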
Gal4-VP16 FLuc = VP16 counterscreen qHTS for inhibitors of ROR gamma transcriptional activity. Drosophila S2 Gal4-VP16 UAS-luciferase, luminescence, 20 h. Potency, µM (top dose mostly 53.6 µM), usual class: inhibitors. hit rate 3.5% among 310,000;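 note: Gal4-VP16 expression switched on by copper sulfate through the metallothionein promoter; nearly all actives have a fitted effect of over 50% in size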
RORgamma inh = qHTS for inhibitors of ROR gamma transcriptional activity. Nuclear receptor ROR-gamma (Mus musculus), P51450. hit rate 5.4% among 310,000. Drosophila S2 Gal4-RORgamma UAS-luciferase reporter, 20 h. Potency, µM (top dose mostly 53.6 µM), actives largely listed as inhibitors; note: nearly all actives have a fitted effect of over 60% in size
Target sequence (P51450 whole entry, looked up, the tested form may be a part): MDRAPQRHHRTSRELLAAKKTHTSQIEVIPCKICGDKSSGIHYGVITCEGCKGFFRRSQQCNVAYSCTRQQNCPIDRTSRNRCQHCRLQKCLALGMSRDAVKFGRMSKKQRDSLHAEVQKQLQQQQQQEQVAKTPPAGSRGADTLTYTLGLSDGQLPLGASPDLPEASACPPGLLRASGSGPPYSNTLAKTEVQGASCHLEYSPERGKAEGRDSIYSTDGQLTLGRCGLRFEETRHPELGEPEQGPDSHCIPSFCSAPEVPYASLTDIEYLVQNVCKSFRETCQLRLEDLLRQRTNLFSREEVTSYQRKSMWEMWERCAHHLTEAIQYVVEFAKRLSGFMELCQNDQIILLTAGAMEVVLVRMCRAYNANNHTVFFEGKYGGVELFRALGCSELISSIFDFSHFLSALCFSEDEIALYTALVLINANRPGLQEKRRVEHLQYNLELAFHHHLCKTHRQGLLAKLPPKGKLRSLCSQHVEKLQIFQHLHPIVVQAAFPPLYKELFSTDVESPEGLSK
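A Gal4/UAS one-hybrid system in insect cells: metallothionein-promoter Gal4–ROR gamma fusion plus Photinus luciferase reporter. Copper sulfate 700 uM final, 20 hr ambient incubation, luminescent detection after 10 min with reagent.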
LDHA block = qHTS assay for inhibitors of human lactate dehydrogenase; purified LDHA, NADH/diaphorase-resazurin fluorescence; stronger effect = lower value; activity change, % (values are at about 110 or 230 µM); hit rate 0.15% among 480,000; L-lactate dehydrogenase A chain (Homo sapiens), P00338; in the data active = activity change below about -30%; inconclusive = mostly about -25% to -30%
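Resorufin fluorescence (ex540/em590), read at 0 and 20 min after diaphorase/resazurin addition, reports the NADH left after a 5 min room-temperature reaction of 2 nM human LDH5 with 0.06 mM NADH and 0.2 mM pyruvate.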
IL1B secr inh = qHTS for Inhibitors of Inflammasome Signaling: IL-1-beta AlphaLISA Primary Screen; THP-1 LPS/ATP IL-1B secretion, AlphaLISA, 16 h; stronger effect = lower value; activity change, % at 57.5 µM; hit rate 4.7% among 360,000; in the data active = activity change below about -50%; inconclusive = mostly about -30% to -49%
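Secreted IL-1B measured by AlphaLISA bead assay after 16 h compound exposure of THP-1 cells; compounds (final up to 57.5 uM) added 1 h before LPS (250 ng/mL) and ATP (1.25 mM) stimulation; lower signal means less secretion.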
DT40 TDP1 CPT = qHTS for Inhibitors of human tyrosyl-DNA phosphodiesterase 1 (TDP1): qHTS in cells in presence of CPT; Potency, µM (doses to about 46.2 µM), hits mostly inhibitors; chicken DT40 Tdp1-/-;hTDP1 cells + 20 nM CPT, ATP luminescence, 48 h; hit rate 12% among 420,000; note: nearly all actives have a fitted effect of over 55% in size
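Chicken DT40 Tdp1-/- cells stably complemented with human TDP1 were seeded at 400 cells/well in medium containing 20 nM camptothecin, exposed to pin-transferred compounds, and grown at 37 °C for at least 48 hr. Viability was read as ATP luminescence.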
Each line names hits and unclear results; the compound was inactive in the other large screens. In the library only some 18% were active in any assay of this set; here they are far more common. Unless noted, calls come from the whole dose curve; as a rule, active = well fitted curve in the direction sought with a large enough effect; inconclusive = small, poorly fitted or top-dose-only effect, or another doubt; inactive = no such curve, though single readings can be large; an effect the other way counts as inactive or inconclusive.

CC(=O)c1ccccc1NC(=O)c1ccc(OCc2c(C)noc2C)cc1	TDP1 cell noCPT 18µM, IL1B secr inh -66, DT40 TDP1 CPT inconclusive (no result: Gal4-VP16 FLuc, RORgamma inh)
CC1CCN(C(=O)C(C)Sc2nc(-c3ccccc3)cc(C(F)(F)F)n2)CC1 (stereo not drawn)	TDP1 cell noCPT 29.1µM, DT40 TDP1 CPT 25.9µM
Cc1ccc([C@H]2C[C@H](O)[C@@H](n3cc(COC(=O)c4ccccc4)nn3)CN2Cc2cccs2)cc1	TDP1 cell noCPT 23µM, IL1B secr inh inconclusive, DT40 TDP1 CPT 21µM (no result: Gal4-VP16 FLuc, RORgamma inh)
Cc1ccc(C(=O)c2cn(Cc3cccc(Cl)c3)c3nc(C)ccc3c2=O)cc1	TDP1 cell noCPT inconclusive, DT40 TDP1 CPT inconclusive (no result: Gal4-VP16 FLuc, RORgamma inh, IL1B secr inh)
CCOC(=O)C1CCCN(C(=O)c2sc(-c3ccccc3)nc2C)CC1 (stereo not drawn)	TDP1 cell noCPT 14.6µM, DT40 TDP1 CPT inconclusive (no result: Gal4-VP16 FLuc, RORgamma inh)
Cc1nc(-c2ccccc2)sc1C(=O)N1CCCC(C(=O)O)C1 (stereo not drawn)	none (no result: TDP1 cell noCPT, Gal4-VP16 FLuc, RORgamma inh, IL1B secr inh, DT40 TDP1 CPT)
CC(C)N(C(=O)N1CCC(c2nc(-c3ccncc3)no2)CC1)C(C)C	TDP1 cell noCPT 18µM, DT40 TDP1 CPT inconclusive
COc1ccc([C@H]2CC(=O)C=C(c3cc(C)ccc3OC)C2)cc1	TDP1 cell noCPT 6.51µM, DT40 TDP1 CPT 4.11µM (no result: Gal4-VP16 FLuc, RORgamma inh)
CC(O)(c1cccc(F)c1)c1nc(/C=C/c2ccccc2)cs1 (stereo not drawn)	TDP1 cell noCPT inconclusive, DT40 TDP1 CPT 18µM (no result: Gal4-VP16 FLuc, RORgamma inh)
Cc1nc(-c2ccccc2)sc1C(=O)Nc1ccccc1	none (no result: TDP1 cell noCPT, Gal4-VP16 FLuc, RORgamma inh, IL1B secr inh, DT40 TDP1 CPT)
CNc1oc(-c2cccc(C)c2)nc1S(=O)(=O)c1ccccc1	none (no result: TDP1 cell noCPT, Gal4-VP16 FLuc, RORgamma inh, IL1B secr inh, DT40 TDP1 CPT)
Cc1c(CC(=O)O)c(=O)oc2cc(OCc3ccccc3)ccc12	none (no result: TDP1 cell noCPT, Gal4-VP16 FLuc, RORgamma inh, IL1B secr inh, DT40 TDP1 CPT)
COc1cccc(NC(=O)CSc2nc3c(=O)[nH]cnc3n2C)c1	none (no result: TDP1 cell noCPT, Gal4-VP16 FLuc, RORgamma inh, IL1B secr inh, DT40 TDP1 CPT)
COc1ccc2nc(-n3ncc4c3NC(=O)CC4c3cccc(O)c3)sc2c1 (stereo not drawn)	none (no result: TDP1 cell noCPT, Gal4-VP16 FLuc, RORgamma inh, IL1B secr inh, DT40 TDP1 CPT)
CC(C)(C)OC(=O)N[C@@H](Cc1ccccc1)c1nnc(S(=O)(=O)Cc2cccc(F)c2)o1	TDP1 cell noCPT 1.3µM, Gal4-VP16 FLuc 4.5µM, RORgamma inh 4.5µM, IL1B secr inh -80, DT40 TDP1 CPT 1.3µM
COc1cc(C2C(C#N)=C(N)N(Nc3ccccc3)C3=C2C(=O)CC(C)(C)C3)ccc1OCc1ccccc1 (stereo not drawn)	TDP1 cell noCPT 21µM, RORgamma inh inconclusive, IL1B secr inh inconclusive, DT40 TDP1 CPT inconclusive
CC(O)(c1cccc(F)c1)c1nc(-c2cc(F)cc(F)c2)cs1 (stereo not drawn)	TDP1 cell noCPT inconclusive, DT40 TDP1 CPT 2.9µM (no result: Gal4-VP16 FLuc, RORgamma inh)
Cc1ccc(C(=O)c2ccccc2C(=O)OCC(=O)c2cccs2)cc1C	none (no result: TDP1 cell noCPT, Gal4-VP16 FLuc, RORgamma inh, IL1B secr inh, DT40 TDP1 CPT)
CCc1nnc(N/N=C/c2cc(Br)c(O)cc2O)n1N	TDP1 cell noCPT inconclusive, Gal4-VP16 FLuc 11.2µM, RORgamma inh 10µM, DT40 TDP1 CPT 4.11µM
CC1(C(=O)NS(=O)(=O)C2CC2)CCCN(C(=O)C2(c3ccc(Cl)cc3)CCCC2)C1 (stereo not drawn)	TDP1 cell noCPT 12µM, DT40 TDP1 CPT inconclusive (no result: Gal4-VP16 FLuc, RORgamma inh)
NNC(=S)Nc1ccccc1Cl	TDP1 cell noCPT 7.3µM, Gal4-VP16 FLuc 11µM, RORgamma inh 7.9µM, DT40 TDP1 CPT inconclusive
CCc1n[n+](CC(=O)c2ccccc2)c(N)s1	Gal4-VP16 FLuc 2.2µM, RORgamma inh 2.8µM
CN(C)C(=S)N=Nc1[nH]c2ccccc2c1O	TDP1 cell noCPT 0.517µM, Gal4-VP16 FLuc 5.62µM, RORgamma inh 0.891µM, DT40 TDP1 CPT 0.581µM
COCCn1c(C)cc(C(=O)CSc2nc3ccccc3c(=O)n2Cc2ccco2)c1C	TDP1 cell noCPT inconclusive, RORgamma inh inconclusive, DT40 TDP1 CPT 6.5µM
COc1ccc(C(=O)O/N=C(\N)c2ccccc2)cc1OC	DT40 TDP1 CPT inconclusive
CC1(C)CS(=O)(=O)N(c2ccc(Cl)c(C(=O)Nc3cccc(C(F)(F)F)c3)c2)C1=O	none (no result: TDP1 cell noCPT, Gal4-VP16 FLuc, RORgamma inh, IL1B secr inh, DT40 TDP1 CPT)
CC(OC(=O)c1ccc2c(c1)NC(=O)CS2)C(=O)c1c[nH]c2ccccc12 (stereo not drawn)	none (no result: TDP1 cell noCPT, Gal4-VP16 FLuc, RORgamma inh, IL1B secr inh, DT40 TDP1 CPT)
C(=N\Nc1ccc2ccccc2n1)/c1ccc2c(c1)OCCO2	TDP1 cell noCPT inconclusive, Gal4-VP16 FLuc 2µM, RORgamma inh 2.51µM, DT40 TDP1 CPT inconclusive
CCCn1nc(C(=O)Nc2nnc(Cc3ccccc3)s2)c2ccccc2c1=O	none (no result: TDP1 cell noCPT, Gal4-VP16 FLuc, RORgamma inh, IL1B secr inh, DT40 TDP1 CPT)
